Assay [1] deals with T1, Serine/threonine-protein kinase D2 (Homo sapiens) (UniProt Q9BZL6).
T1 sequence (whole entry): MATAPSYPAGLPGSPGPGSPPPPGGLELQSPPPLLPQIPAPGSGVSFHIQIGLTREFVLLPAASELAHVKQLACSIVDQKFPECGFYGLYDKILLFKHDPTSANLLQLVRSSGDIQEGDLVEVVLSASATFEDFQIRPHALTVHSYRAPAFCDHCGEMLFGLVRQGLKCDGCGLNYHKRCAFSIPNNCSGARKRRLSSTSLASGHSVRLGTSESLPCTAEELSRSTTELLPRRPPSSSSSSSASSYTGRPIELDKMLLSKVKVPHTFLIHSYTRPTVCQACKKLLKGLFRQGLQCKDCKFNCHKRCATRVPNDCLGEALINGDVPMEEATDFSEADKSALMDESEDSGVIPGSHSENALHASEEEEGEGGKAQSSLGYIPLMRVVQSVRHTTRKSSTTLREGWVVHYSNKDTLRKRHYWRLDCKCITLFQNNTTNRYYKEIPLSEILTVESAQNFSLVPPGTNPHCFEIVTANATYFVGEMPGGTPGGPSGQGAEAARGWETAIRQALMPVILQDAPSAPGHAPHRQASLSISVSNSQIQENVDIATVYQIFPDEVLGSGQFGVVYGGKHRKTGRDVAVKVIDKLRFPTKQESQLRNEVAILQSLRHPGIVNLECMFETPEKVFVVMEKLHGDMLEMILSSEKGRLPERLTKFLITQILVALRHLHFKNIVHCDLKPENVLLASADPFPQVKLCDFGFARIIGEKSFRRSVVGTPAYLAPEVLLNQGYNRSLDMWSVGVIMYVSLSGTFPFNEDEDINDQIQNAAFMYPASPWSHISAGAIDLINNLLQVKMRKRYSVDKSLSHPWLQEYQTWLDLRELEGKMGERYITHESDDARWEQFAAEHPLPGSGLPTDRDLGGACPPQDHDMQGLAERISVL
The note with it: at 1 µM.

Assay [2] addresses T2, Serine/threonine-protein kinase D3 (Homo sapiens) (UniProt O94806).
T2 sequence (whole entry): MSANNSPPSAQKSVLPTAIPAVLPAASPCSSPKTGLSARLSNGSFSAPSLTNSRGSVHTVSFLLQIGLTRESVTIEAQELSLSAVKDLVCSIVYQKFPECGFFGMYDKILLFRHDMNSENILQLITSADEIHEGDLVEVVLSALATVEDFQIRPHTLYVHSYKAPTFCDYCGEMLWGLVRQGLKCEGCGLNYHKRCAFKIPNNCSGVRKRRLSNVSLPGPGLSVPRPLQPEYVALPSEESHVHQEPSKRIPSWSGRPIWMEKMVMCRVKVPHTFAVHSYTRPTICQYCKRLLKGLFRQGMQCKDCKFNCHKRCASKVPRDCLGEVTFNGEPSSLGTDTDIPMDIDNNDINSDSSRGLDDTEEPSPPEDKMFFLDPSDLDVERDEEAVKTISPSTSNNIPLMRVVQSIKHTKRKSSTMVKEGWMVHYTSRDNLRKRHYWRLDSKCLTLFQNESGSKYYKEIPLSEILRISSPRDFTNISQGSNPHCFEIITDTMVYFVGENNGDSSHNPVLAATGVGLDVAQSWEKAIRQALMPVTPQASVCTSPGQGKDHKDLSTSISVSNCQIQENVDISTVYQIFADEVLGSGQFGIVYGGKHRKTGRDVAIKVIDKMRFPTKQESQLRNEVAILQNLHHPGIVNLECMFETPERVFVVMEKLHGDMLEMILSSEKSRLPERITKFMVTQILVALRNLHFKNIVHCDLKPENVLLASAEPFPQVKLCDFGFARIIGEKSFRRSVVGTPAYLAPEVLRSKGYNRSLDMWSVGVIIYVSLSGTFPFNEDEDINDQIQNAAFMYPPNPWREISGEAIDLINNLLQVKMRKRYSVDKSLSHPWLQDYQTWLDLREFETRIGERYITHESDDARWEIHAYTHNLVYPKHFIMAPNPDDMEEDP
Particulars: at 0.1 µM.

Assay [3] concerns the target T2, Serine/threonine-protein kinase D3 (Homo sapiens). Particulars: at 1 µM.
Assay [4] deals with T3, cGMP-dependent protein kinase 1 (Homo sapiens) (UniProt Q13976).
T3 sequence (whole entry): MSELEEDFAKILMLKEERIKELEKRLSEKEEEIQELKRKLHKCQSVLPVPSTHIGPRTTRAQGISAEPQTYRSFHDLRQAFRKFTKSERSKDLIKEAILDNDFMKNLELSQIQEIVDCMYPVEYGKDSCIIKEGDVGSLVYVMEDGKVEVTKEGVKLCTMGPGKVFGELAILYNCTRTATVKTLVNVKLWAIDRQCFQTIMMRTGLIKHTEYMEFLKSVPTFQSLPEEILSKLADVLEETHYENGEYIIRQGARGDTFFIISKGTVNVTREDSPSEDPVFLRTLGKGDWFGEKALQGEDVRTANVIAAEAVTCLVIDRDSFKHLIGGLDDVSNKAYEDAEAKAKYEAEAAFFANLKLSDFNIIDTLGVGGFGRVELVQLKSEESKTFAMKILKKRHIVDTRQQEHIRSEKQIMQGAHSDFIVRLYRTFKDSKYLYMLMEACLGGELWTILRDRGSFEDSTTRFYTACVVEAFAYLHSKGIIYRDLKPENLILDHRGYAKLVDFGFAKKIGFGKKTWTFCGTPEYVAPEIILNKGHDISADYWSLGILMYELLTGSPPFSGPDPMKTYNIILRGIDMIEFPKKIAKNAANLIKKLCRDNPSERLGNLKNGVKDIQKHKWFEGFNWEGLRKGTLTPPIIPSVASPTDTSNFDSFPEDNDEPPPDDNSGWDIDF
Particulars: at 0.1 µM.

Assay [5] addresses T3, cGMP-dependent protein kinase 1 (Homo sapiens). The note with it: at 1 µM.
In assay [6] the target is T4, cGMP-dependent protein kinase 2 (Homo sapiens) (UniProt Q13237).
T4 sequence (whole entry): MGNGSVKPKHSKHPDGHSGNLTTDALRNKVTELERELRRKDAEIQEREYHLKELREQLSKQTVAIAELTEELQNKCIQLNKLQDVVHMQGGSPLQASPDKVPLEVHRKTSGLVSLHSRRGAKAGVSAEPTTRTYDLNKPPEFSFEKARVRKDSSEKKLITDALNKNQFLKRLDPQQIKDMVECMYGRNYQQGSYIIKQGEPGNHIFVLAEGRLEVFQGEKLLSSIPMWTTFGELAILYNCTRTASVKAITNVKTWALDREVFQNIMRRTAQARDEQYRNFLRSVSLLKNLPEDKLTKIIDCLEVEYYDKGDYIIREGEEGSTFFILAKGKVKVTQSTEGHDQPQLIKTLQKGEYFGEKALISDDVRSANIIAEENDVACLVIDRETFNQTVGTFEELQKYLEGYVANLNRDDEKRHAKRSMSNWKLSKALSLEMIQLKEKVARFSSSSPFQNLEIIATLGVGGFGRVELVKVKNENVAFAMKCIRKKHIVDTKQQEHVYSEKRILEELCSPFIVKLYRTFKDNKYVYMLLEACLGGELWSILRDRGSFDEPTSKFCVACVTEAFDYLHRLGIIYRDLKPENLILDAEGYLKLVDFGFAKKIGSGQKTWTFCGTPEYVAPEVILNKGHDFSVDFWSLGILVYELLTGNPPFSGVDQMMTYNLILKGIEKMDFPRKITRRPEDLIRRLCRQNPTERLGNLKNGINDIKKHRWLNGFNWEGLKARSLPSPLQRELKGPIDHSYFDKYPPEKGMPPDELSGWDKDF
Particulars: at 0.1 µM.

The target in assay [7] is T4, cGMP-dependent protein kinase 2 (Homo sapiens). Particulars: at 1 µM.
For assay [8], the target named is T5, cAMP-dependent protein kinase catalytic subunit PRKX (Homo sapiens) (UniProt P51817).
T5 sequence (whole entry): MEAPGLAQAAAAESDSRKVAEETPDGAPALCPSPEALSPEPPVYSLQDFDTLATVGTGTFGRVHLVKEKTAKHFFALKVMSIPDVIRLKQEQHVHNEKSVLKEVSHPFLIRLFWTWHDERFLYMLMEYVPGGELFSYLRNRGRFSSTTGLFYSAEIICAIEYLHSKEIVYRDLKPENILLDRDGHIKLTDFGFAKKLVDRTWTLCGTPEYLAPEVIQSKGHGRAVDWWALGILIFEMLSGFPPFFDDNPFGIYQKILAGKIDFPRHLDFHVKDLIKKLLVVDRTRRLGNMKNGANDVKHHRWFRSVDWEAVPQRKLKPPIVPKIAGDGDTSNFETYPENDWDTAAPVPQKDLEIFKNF
Particulars: at 0.1 µM.

In assay [9] the target is T5, cAMP-dependent protein kinase catalytic subunit PRKX (Homo sapiens). The note with it: at 1 µM.
For assay [10], the target named is Rho-associated protein kinase 1 (Homo sapiens) (UniProt Q13464). The note with it: at 0.1 µM.
Sequence of Rho-associated protein kinase 1 (Homo sapiens) (Q13464 2-1354 limits assumed): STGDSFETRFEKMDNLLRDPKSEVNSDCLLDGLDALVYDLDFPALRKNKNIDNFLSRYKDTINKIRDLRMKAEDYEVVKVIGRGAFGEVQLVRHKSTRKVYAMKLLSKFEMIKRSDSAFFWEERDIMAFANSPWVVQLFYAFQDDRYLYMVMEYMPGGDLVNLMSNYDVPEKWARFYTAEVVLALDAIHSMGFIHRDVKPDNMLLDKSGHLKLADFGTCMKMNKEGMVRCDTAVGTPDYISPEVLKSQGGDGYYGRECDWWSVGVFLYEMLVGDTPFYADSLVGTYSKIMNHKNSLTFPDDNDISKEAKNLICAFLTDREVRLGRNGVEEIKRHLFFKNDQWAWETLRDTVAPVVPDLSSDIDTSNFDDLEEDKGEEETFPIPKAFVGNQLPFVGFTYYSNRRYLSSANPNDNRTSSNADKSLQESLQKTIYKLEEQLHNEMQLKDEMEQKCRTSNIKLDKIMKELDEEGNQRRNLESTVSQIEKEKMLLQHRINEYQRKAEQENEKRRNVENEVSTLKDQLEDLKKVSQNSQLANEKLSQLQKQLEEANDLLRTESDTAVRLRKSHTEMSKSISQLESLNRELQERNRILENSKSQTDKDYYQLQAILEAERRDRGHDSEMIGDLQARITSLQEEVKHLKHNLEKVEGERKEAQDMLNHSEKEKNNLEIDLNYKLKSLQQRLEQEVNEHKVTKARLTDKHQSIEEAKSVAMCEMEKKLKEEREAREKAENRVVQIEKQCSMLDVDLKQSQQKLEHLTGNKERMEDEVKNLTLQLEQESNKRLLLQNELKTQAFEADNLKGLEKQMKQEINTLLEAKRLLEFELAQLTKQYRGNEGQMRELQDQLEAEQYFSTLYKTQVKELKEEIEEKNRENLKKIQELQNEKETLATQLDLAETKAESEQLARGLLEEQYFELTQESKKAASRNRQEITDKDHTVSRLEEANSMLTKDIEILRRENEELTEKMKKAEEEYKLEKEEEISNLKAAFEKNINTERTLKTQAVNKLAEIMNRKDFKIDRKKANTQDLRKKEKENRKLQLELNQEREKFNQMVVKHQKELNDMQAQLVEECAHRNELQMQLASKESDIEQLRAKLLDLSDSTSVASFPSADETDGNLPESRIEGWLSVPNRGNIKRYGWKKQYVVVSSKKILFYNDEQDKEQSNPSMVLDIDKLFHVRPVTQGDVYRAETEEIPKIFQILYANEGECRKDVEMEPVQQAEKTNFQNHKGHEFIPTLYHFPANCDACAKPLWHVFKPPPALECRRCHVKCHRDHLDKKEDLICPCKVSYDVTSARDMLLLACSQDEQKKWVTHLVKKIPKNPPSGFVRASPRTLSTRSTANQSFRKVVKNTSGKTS
For assay [11] the target is unchanged. The note with it: at 1 µM.
The target in assay [12] is Rho-associated protein kinase 2 (Homo sapiens) (UniProt O75116). The note with it: at 0.1 µM.
Assay [13] has the same target. The note with it: at 1 µM.
The target of assay [14] is Ribosomal protein S6 kinase alpha-1 (Homo sapiens) (UniProt Q15418). The note with it: at 0.1 µM.
Sequence of Ribosomal protein S6 kinase alpha-1 (Homo sapiens) (Q15418 whole entry): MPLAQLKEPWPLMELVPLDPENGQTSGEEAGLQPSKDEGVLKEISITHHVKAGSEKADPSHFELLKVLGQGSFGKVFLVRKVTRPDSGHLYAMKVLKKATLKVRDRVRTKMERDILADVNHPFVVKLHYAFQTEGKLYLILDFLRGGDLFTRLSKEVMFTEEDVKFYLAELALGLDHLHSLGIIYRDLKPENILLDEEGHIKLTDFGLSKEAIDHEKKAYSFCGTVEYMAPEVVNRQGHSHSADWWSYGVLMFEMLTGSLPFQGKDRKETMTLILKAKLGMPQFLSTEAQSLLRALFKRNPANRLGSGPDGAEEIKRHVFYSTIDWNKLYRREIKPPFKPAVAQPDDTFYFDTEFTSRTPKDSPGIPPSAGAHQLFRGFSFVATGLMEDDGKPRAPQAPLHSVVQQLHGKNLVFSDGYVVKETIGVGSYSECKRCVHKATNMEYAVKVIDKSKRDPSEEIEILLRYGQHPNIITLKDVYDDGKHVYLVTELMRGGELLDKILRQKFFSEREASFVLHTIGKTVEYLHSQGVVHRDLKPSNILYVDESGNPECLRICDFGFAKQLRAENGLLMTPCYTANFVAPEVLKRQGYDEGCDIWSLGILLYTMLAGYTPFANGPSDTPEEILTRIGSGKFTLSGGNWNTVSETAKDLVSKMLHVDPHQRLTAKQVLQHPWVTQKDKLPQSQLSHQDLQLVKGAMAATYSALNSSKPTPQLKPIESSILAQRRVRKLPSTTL
The target is the same in assay [15]. The note with it: at 1 µM.
The target of assay [16] is Ribosomal protein S6 kinase alpha-3 (Homo sapiens) (UniProt P51812). Particulars: at 0.1 µM.
Sequence of Ribosomal protein S6 kinase alpha-3 (Homo sapiens) (P51812 whole entry): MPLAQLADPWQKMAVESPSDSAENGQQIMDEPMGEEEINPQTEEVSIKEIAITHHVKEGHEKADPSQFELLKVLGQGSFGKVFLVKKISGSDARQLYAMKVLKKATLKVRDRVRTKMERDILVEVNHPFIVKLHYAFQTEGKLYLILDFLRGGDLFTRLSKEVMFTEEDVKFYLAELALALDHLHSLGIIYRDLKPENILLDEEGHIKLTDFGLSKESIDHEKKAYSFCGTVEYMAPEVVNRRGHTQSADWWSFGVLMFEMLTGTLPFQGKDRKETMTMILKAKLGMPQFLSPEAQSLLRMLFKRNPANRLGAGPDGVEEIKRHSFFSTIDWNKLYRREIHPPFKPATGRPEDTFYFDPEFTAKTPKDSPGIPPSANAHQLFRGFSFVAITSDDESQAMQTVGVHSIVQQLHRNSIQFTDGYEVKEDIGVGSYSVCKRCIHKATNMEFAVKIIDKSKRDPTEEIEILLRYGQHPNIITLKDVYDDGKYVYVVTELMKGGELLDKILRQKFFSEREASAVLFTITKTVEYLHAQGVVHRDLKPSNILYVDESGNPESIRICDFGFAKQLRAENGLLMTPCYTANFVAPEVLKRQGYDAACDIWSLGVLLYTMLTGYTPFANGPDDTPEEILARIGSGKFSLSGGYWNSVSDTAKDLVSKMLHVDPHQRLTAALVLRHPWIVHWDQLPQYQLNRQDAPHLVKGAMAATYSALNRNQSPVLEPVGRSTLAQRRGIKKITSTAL
Assay [17] has the same target. Particulars: at 1 µM.
The target in assay [18] is Ribosomal protein S6 kinase alpha-2 (Homo sapiens) (UniProt Q15349). The note with it: at 0.1 µM.
Sequence of Ribosomal protein S6 kinase alpha-2 (Homo sapiens) (Q15349 whole entry): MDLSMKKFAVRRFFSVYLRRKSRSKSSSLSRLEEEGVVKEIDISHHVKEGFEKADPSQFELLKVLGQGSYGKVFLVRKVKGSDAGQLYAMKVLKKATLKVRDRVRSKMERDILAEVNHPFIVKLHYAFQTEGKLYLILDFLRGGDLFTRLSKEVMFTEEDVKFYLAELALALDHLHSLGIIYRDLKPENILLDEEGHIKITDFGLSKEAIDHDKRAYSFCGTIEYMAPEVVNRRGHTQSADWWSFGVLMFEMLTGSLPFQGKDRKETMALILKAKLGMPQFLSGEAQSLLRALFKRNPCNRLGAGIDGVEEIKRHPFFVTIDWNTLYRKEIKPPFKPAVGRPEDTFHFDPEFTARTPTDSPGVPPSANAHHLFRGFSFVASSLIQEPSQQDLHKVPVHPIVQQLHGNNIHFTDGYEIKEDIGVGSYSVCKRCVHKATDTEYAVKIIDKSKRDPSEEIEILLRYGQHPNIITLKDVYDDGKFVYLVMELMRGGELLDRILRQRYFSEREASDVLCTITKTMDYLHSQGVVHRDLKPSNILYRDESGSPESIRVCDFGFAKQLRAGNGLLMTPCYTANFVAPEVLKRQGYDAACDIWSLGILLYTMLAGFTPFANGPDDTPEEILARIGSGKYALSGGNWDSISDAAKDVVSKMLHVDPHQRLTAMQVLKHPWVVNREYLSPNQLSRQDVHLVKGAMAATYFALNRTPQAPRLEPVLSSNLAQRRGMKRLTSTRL
The target is the same in assay [19]. The note with it: at 1 µM.
Assay [20] concerns the target Ribosomal protein S6 kinase alpha-6 (Homo sapiens) (UniProt Q9UK32). The note with it: at 0.1 µM.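 Further: reported value is the mean inhibition of RSK4, from the GSK PKIS kinase inhibitor screen.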

Our source for the inhibition values is ChEMBL document CHEMBL1961873, “Compounds: GSK PKIS; Assays: Nanosyn kinase panel” (2012).

Sequence of Ribosomal protein S6 kinase alpha-6 (Homo sapiens) (Q9UK32 whole entry): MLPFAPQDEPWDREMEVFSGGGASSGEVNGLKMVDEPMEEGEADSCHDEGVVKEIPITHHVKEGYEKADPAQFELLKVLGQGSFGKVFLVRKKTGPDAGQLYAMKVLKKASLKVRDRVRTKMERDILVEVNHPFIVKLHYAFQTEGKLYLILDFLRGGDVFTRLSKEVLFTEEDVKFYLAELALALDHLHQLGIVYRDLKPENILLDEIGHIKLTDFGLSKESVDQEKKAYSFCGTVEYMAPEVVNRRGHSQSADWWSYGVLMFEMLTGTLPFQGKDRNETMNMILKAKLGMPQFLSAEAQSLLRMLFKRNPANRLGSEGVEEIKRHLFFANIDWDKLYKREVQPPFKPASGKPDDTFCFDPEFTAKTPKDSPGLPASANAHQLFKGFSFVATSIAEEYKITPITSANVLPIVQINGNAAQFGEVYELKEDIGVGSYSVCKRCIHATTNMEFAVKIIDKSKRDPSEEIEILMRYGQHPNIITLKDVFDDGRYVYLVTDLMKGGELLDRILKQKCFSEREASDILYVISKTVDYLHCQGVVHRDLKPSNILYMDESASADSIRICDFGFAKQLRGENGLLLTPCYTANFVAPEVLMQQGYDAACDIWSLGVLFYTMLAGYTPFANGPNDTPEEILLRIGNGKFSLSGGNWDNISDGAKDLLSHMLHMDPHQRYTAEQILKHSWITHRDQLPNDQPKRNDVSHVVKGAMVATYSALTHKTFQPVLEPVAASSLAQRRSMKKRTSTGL

As to `[O-][S+]1CCN(Cc2ccc(-c3ccc4ncnc(Nc5ccc(OCc6ccccc6)c(F)c5)c4c3)o2)CC1`, the inhibition in [1] was 4.32%; in assay [2], 2.88%; in assay [3], 3.26%; in [4] it was 1.05%; in assay [5], 3.37%; in assay [6], 0.25%. In addition, the inhibition is 2.79% in assay [7]; 0.09% in [8]; -1.73% in [9]; -0.61% in assay [10]; 1.51% in [11]; 0.14% in assay [12]. Further, the inhibition was 0.33% in assay [13]; -0.15% in assay [14]; -0.56% in assay [15]; -0.51% in [16]; -0.78% in assay [17]; 1.48% in assay [18]. Besides, the inhibition in assay [19] was found to be 1.83%; in [20] it was 0.96%.

On to `CC1=C(C(=O)Nc2ccc3[nH]ncc3c2)C(c2ccc3ccccc3c2)CC(=O)N1` (stereo not drawn), for which the inhibition was 6.67% in assay [1]; 3.48% in [2]; 8.7% in [3]; 12.8% in [4]; 53.3% in assay [5]; 12.6% in assay [6]. In addition, the inhibition in assay [7] was 53.3%; in [8], 33.7%; in assay [9] it was 75.3%; in assay [12], 77%; in assay [13] it was 84.2%; in [14], 3.94%. The inhibition in assay [15] is 26.4%; in [16], 2.4%; in assay [17], 21.3%; in assay [18] it was 2.26%; in [19], 13.7%; in assay [20], 1.04%.

For `CCn1c(-c2nonc2N)nc2ccncc21`, the inhibition in assay [1] was determined as 3.25%; in assay [2] it was 0.84%; in assay [3], 2.17%; in assay [4], 0.57%; in assay [5], 3.36%; in assay [6], 2.12%. Moreover, the inhibition in [7] was 8.39%; in assay [8], 0.91%; in assay [9], -1.6%; in [10], 1.94%; in [11] it was 1.28%; in assay [12], 0.14%. The inhibition was 0.99% in assay [13]; 0.57% in [14]; 0.69% in assay [15]; 0.32% in assay [16]; 0.16% in assay [17]; -0.05% in assay [18]. Also, the inhibition is 1.68% in [19] and 1.33% in [20].

With `CCc1cccc(NC(=O)Nc2ccc(Oc3ccc4nc(NC(=O)OC)[nH]c4c3)cc2)c1`, the inhibition in [1] was 1.88%; in assay [2], 1.72%; in assay [3], 0.75%; in assay [4], -0.2%; in [5] it was 3.08%; in assay [6] it was 0.88%. The inhibition in [7] worked out at 0.86%; in assay [8], 0.91%; in [9], 3.18%; in [10], 12.1%; in [11], 18.3%; in assay [12], 5.32%. Moreover, the inhibition in [13] was 8.2%; in assay [14], 1.07%; in assay [15], 1.59%; in assay [16], 0.58%; in assay [17], 0.96%; in assay [18], 1.52%. Further, the inhibition in assay [19] is 1.5%; in assay [20], -0.02%.
